RecA splice inh – blocks M. tuberculosis RecA intein splicing. 290,000 compounds, 0.75% hits. P9WHJ3. cell-free RecA intein splicing, fluorescence. AID 2221. inhibition, % (concentration not given with the values); in the data active means inhibition above about 30%
FBA Mtb inh – Mtb fructose-bisphosphate aldolase inhibition. inhibition, % at 1 µM. 360,000 compounds, 2.3% hits. P9WQA3. purified M. tuberculosis FBA, fluorescence read-out; in the data active means inhibition above about 27%
Target sequence (P9WQA3 whole entry, looked up): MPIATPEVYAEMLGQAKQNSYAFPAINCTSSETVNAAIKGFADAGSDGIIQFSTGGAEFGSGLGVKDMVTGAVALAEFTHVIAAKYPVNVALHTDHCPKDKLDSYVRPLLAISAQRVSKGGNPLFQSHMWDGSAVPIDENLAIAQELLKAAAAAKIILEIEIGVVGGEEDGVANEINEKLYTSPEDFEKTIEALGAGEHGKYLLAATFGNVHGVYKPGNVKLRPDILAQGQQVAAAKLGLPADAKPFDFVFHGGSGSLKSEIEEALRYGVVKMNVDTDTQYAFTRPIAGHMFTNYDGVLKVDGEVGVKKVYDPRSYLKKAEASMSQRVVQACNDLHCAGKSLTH
GDH-TPI inh – counter-screen for M. tuberculosis FBA inhibitors: GDH-TPI coupled enzymes; GDH-TPI coupled enzyme counterscreen, NADH absorbance; 360,000 compounds, 1.2% hits; inhibition, % at 4.8 µM; in the data active means inhibition above about 30%
Vc quorum ag-1 – inducers of Vibrio cholerae quorum light production without autoinducers | V. cholerae BH1578 lux reporter, luminescence, 6 h | activation, % at 18.7 µM | 350,000 compounds, 0.16% hits | AID 588436; in the data active means activation mostly above about 9.7%, no sharp cut-off
Rv3671c inh – inhibits the M. tuberculosis serine protease Rv3671c | inhibition, % at 5.96 µM | 320,000 compounds, 0.048% hits | P9WHR9; in the data active means inhibition above about 38%;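 further: extracellular domain of Rv3671c used as enzyme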
Mtb UGM inh – blocks M. tuberculosis UGM enzyme | purified UGM, fluorescence polarization probe displacement | inhibition, % at 10 µM | P9WIQ1 | 320,000 compounds, 0.06% hits; in the data active means inhibition above about 10%, passing the limit was not always enough
Vc quorum ag-2 – quorum light induction in BH1578 reporter strain; V. cholerae BH1578 lux reporter, luminescence, 6 h; activation, % at 50 µM; shares compounds with Vc quorum ag-1; 620 tested, under 10 active; call rule not given here
HeLa 24h tox – kills HeLa cells within 24 hours; HeLa viability, CellTiter-Glo ATP luminescence; 25 tested, under 10 active; activity change, negative = cytotoxicity, % at 35 µM; AID 624140; shares compounds with Vc quorum ag-1;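 active means signal drop with fitted half-maximal concentration at or below twice the highest valid dose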
Of the large screens only hits and unclear results are named; the others gave an inactive call (follow-up assays come after a bar, where shown). A selection: hits, their analogues and other compounds. The true share with any hit is near 4.1%.

O=S(=O)(Nc1cccc(S(=O)(=O)N2CCCCC2)c1)c1ccccc1F	Vc quorum ag-1 26.1 (no result: RecA splice inh) | Vc quorum ag-2 inactive
COc1ccc(/C=C(\CC(=O)O)c2nc3ccccc3o2)cc1	none (no result: RecA splice inh)
CCC(=O)N(CC)c1nc(-c2cc(OC)ccc2OC)cs1	Vc quorum ag-1 15.4 | Vc quorum ag-2 inactive
CCOC(=O)NC(=O)COC(=O)c1ccc(Sc2ncn[nH]2)c([N+](=O)[O-])c1	none (no result: RecA splice inh)
O=c1c2ccccc2nnn1CSc1nnc(-c2cccnc2)n1-c1ccccc1F	none | Vc quorum ag-2 inactive
CCc1nc(NCCCN2CCOCC2)c2oc3ccccc3c2n1	none | Vc quorum ag-2 inactive
CCCC1NC(=O)c2cccnc2-n2c1nc1ccc(C)cc1c2=O (configuration not stated)	none (no result: RecA splice inh, Rv3671c inh, Mtb UGM inh)
O=C(COc1cccc(Cl)c1)Nc1ccccc1N1CCCCC1	none (no result: Mtb UGM inh) | Vc quorum ag-2 inactive
O=C(Nc1nnc(-c2ccc3c(c2)OCCO3)o1)C1CCCCC1	none (no result: Vc quorum ag-1) | HeLa 24h tox inactive
COC(=O)/C=C1\SC(=NC(=O)c2cccc(Cl)c2)NC1=O	none (no result: Mtb UGM inh)
Cc1ccccc1S(=O)(=O)NC(=O)C1(C)CCN1C(=O)C/C=C/c1ccccc1 (configuration not stated)	none (no result: RecA splice inh, Rv3671c inh, Mtb UGM inh)
COc1cccc(CNC(=O)COC(=O)CN(C)S(=O)(=O)c2ccc(NC(C)=O)cc2)c1	none | Vc quorum ag-2 inactive
Cc1ccc(OC(=O)C2CCN(C(=O)c3ccccc3C)CC2)c(Br)c1	none
CCC(CCC(=O)Nc1cccc(C(=O)O)c1)C(=O)O (configuration not stated)	Vc quorum ag-1 16.7 | Vc quorum ag-2 inactive
COC(=O)c1nnn(-c2nonc2N)c1CSc1nc2ccccc2s1	Vc quorum ag-1 25.0 | Vc quorum ag-2 inactive
CCOC(=O)C1CCN(S(=O)(=O)c2cccc3nonc23)CC1	none
Cc1[nH]c(=O)[nH]c(=O)c1/C=N/NC(=O)[C@H](C)N	none
CC(=O)N1CCC(=O)N(C(C)C)c2ccccc21	Vc quorum ag-1 25.0 | Vc quorum ag-2 inactive
CN(C)CC(C)(C)CNC(=O)c1cc(=O)c2ccccc2o1	none | Vc quorum ag-2 inactive
COc1ccc2nc(N3CCC(C)CC3)c(C#N)cc2c1	none
CC(C)n1nnnc1SCC(=O)c1ccc2c(c1)OCCO2	Vc quorum ag-1 active | Vc quorum ag-2 inactive
CCOC(=O)Cn1nc(C)n(-c2ccc(Cl)cc2)c1=O	none
COc1cccc(CN(C)C(=O)COc2ccc(C(=O)c3ccc(Cl)cc3)cc2)c1OC	none
CCn1nnnc1NCc1cccc(OC)c1	none (no result: RecA splice inh, FBA Mtb inh, GDH-TPI inh, Vc quorum ag-1, Rv3671c inh, Mtb UGM inh) | HeLa 24h tox inactive
CCCCNc1c(C(=O)OCC)c(=O)[nH]c2ccccc12	none
O=C(OCC(=O)N1CCc2ccccc21)c1ccccc1	none (no result: Vc quorum ag-1)
COC(=O)c1ccc(C2C(C(C)=O)=C(O)C(=O)N2CCO)cc1 (configuration not stated)	Vc quorum ag-1 16.7 | Vc quorum ag-2 inactive
CCNC(=O)C1(C)CCN(Cc2cccc(Oc3ccccc3)c2)C1 (configuration not stated)	none (no result: RecA splice inh, Rv3671c inh, Mtb UGM inh)
COc1cc(NC(=O)Nc2cccc(Cl)c2)c(OC)cc1NC(=O)CN1CCCCC1	none | Vc quorum ag-2 inactive
CCOc1cc(/C=N/NC(=O)c2ccc(O)cc2)ccc1Oc1nc(Cl)ncc1F	none
CCCOc1ccc(-c2nc(OC)c3ccccc3n2)cc1	Vc quorum ag-1 25.0 | Vc quorum ag-2 inactive
C=CCn1c(N)c(C(=O)N2CCOCC2)sc1=S	none
COc1ccc(C(=O)N2CCC(C(=O)c3ccc(F)cc3)CC2)cc1	Vc quorum ag-1 16.7 | Vc quorum ag-2 inactive
O=C(O)c1cc(CN2CCOCC2)oc1-c1ccccc1	Vc quorum ag-1 16.7 | Vc quorum ag-2 inactive
Cc1ccc(C(=O)n2c(-c3ccccc3)cnc2SCC(=O)Nc2ccccc2)cc1	none

Assay outcomes as filed in PubChem BioAssay.
